Screening data as filed in PubChem BioAssay.
Rows were chosen to be rich in hits. Some 21% of all compounds tested hit in one or more screens of this group.
NS1 inh: inhibitors of influenza NS1 protein function | Potency, µM (top dose mostly 46.1 µM), without a hit: at the highest dose activity, positive = more growth | AID 2326 | 270,000 compounds, 0.4% hits; calls by dose curve; note: potency is the fitted concentration of half-maximal effect; actives are rising curves; nearly all actives have a fitted effect of over 50% in size
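In this qHTS, NS1 from influenza A is expressed in budding yeast, where it slows growth. Cells are switched from glucose to 2% galactose medium (pH 6.0, -URA), treated with compound, and growth recovery is read at OD600.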
Pf growth 48h: inhibits P. falciparum growth in the first generation, 48 h; P. falciparum luciferase growth in erythrocytes, 48 h; Potency, µM (doses to about 28.7 µM), inactives show at the highest dose activity change, negative = inhibition, hits mostly inhibitors; 310,000 compounds, 5.9% hits; note: potency is the fitted concentration of half-maximal effect; % is set by controls: 0 for no effect and ±100 for the full control effect
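A one-generation exposure of luciferase-tagged malaria parasites in RPMI 1640/Albumax erythrocyte culture, 37 C and 5% CO2. Inhibition is inferred from decreased luminescence after adding detection reagent.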
Shiga toxin inh: Shiga toxin inhibition; Vero cells, Shiga toxin protein synthesis inhibition reporter; inhibition, % at 38.7 µM; 290,000 compounds, 9.2% hits; AID 2315; in the data active = inhibition mostly above about 28%, no sharp cut-off; inactive = mostly below about 43%; note: 0% is about no effect
Cycloheximide cs: affects cycloheximide protein synthesis inhibition readout, counter-screen | 300,000 compounds, 12% hits | AID 2314 | max response, % | cell reporter, cycloheximide protein synthesis inhibition counterscreen; in the data active = max response mostly above about 13%, no sharp cut-off; inactive = mostly below about 14%; note: read at 38.3 µM for the half of the compounds with a filed dose; 0% is about no effect
Sm TGR block: blocks Schistosoma mansoni thioredoxin glutathione reductase. Potency, µM (titrated, usually from 114 µM), for inactives: at the highest dose activity change, negative = inhibition, most hits filed as inhibitors. 360,000 compounds, 3% hits. AID 485364. purified TGR, DTNB reduction, TNB absorbance 405 nm. Q962Y6; note: potency is the fitted concentration of half-maximal effect; % is set by controls: 0 for no effect and ±100 for the full control effect; nearly all actives have a fitted effect of over 60% in size
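First, TGR (20 nM dispensed) and NADPH were mixed with compound. Second, a 15 min room-temperature incubation followed. Third, further NADPH and then DTNB were added to start the reaction. Finally, TNB absorbance was monitored kinetically.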
Pf growth 96h: P. falciparum growth inhibition at 96 hours; P. falciparum luciferase reporter growth, 96 h; Potency, µM (doses to about 28.7 µM), inactives show at the top dose activity change, negative = inhibition, actives largely listed as inhibitors; 320,000 compounds, 6.9% hits; note: potency is the fitted concentration of half-maximal effect; % is set by controls: 0 for no effect and ±100 for the full control effect
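Delayed-death screen, second-generation endpoint: infected erythrocytes, 2% hematocrit, 0.05% parasitemia final; 96 hours at 37 C, 5% CO2; luciferase detection reagent; luminescence decrease equals reduced growth.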
An asterisk follows results filed as active; ? = inconclusive; . = no result given; + = active, no number; [ ] = dose if it differs, or a comment. Unless noted, calls come from the whole dose curve; as a rule, active = well fitted curve in the direction sought with a large enough effect; inconclusive = small, poorly fitted or top-dose-only effect, or another doubt; inactive = no such curve, though single readings can be large; an effect the other way counts as inactive or inconclusive.

SMILES	NS1 inh	Pf growth 48h	Shiga toxin inh	Cycloheximide cs	Sm TGR block	Pf growth 96h
CCOc1ccccc1C(=O)N[C@H](C(=O)OCc1cc(=O)oc2cc(C)ccc12)C(C)C	16%	?	17	26*	-5%	?
Cc1ccc2nc(-c3ccc(NC(=O)CN4C(=O)c5ccccc5C4=O)cc3)sc2c1	18%	233%	108*	75*	5%	-23%
Cc1noc(C)c1S(=O)(=O)N(CC(=O)O)c1ccc2c(c1)OCO2	-3%	44%	-16	-2	-34%	5.9µM*
COc1ccccc1CN1CC(C(=O)N(C)Cc2ccc(C)o2)CCC1=O (stereo unspecified)	-3%	4%	98	22*	20µM*	8%
Cc1csc(Sc2nc3c(c(=O)[nH]c(=O)n3C)n2Cc2ccccc2Cl)n1	?	-19%	10	1	0%	-9%
Cc1ccc(C(c2ccc(C)o2)c2cccc([N+](=O)[O-])c2O)o1	-1%	7.4µM*	-9	-2	?	4.7µM*
CCOC(=O)C1CCN(C(=O)c2cccc(S(=O)(=O)N3c4ccccc4CC3C)c2)CC1 (stereo unspecified)	.	?	.	.	-1%	?
CCOc1ccccc1NC(=O)Cn1c(=O)n(-c2ccc(C)c(C)c2)c(=O)c2oc3ccccc3c21	.	.	.	.	7%	.
CC(C)c1ccc(NC2CCCN(C(=O)CCN3CCCCO3)C2)cc1 (stereo unspecified)	-13%	11%	-35	1	-4%	?
COc1cccc(N2CC(NC(=O)C(c3ccccc3)c3ccccc3)CC2=O)c1 (stereo unspecified)	.	.	.	.	2%	.
COc1ccc2c(C)nc(Nc3nc(C)cc(C)n3)nc2c1	8%	13µM*	-7	2	11µM*	4.7µM*
CCOC(=O)CSc1nc2sc(C)c(C)c2c(=O)n1N	0%	-25%	-2	-4	8%	-7%
COC(=O)c1cccc(NC(=S)Nc2cccc(Cl)c2Cl)c1	1%	44%	-14	-8	45µM*	?
Cc1ccc(-c2noc(CN(C)C(=O)c3ccc(Br)o3)n2)cc1	.	3%	.	.	0%	?
CSc1ccc(S(=O)(=O)N2c3ccccc3CC2C)cc1 (stereo unspecified)	-2%	-27%	.	-4	-1%	53%
CCOC(=O)[C@H]1[C@H]2COc3ccc(Br)cc3[C@@H]2N2C(=O)CN(Cc3ccccc3)C(=O)[C@@]12C	.	?	.	.	-1%	?
CC1=CC(=Nc2c(C)n(C)n(-c3ccccc3)c2=O)C=CC1=O	?	?	12	7	2.8µM*	?
O=C(COc1cccc2ccccc12)Nc1nc2ccccc2[nH]1	-4%	3%	-2	2	-15%	.
O=C(C1CCN(c2ccc(N3CCOCC3)nn2)CC1)N1CCN(c2ccc(F)cc2)CC1	-5%	-23%	71*	9	3%	?
Cn1ccsc1=NC(=O)c1ccc(Cl)cc1	-5%	90%	113*	39*	.	56%
COc1cc(/C=C(\C#N)c2nc3ccc(C)cc3[nH]2)c([N+](=O)[O-])cc1OC	-74%	?	8	-1	13%	?
Cc1ccc(S(=O)(=O)CCC(=O)OCC(=O)NCC(=O)Nc2c(C)cc(C)cc2C)cc1	.	-2%	.	.	0%	4%
O=C(N/C(=C/c1cccs1)C(=O)N1CCOCC1)c1cccs1	4%	-2%	-12	-3	-21%	9.3µM*
COc1ccc(Cl)cc1NC(=O)CCNC(=O)Cn1ccc2ccccc2c1=O	-12%	-15%	8	-6	-6%	0%
CC(NC(=O)c1ccc(C(F)(F)F)cc1)C(c1ccccc1)N1CCOCC1 (stereo unspecified)	.	?	-12	7	6%	?
SMILES	NS1 inh	Pf growth 48h	Shiga toxin inh	Cycloheximide cs	Sm TGR block	Pf growth 96h
O=C(CCS(=O)(=O)c1nc(-c2cccs2)cc(C(F)(F)F)n1)Nc1cccc(O)c1	.	.	.	.	32µM*	.
Cc1ccc(C(=O)c2coc3ccc(O)c(Cl)c23)cc1	-87%	.	72*	36*	-17%	24%
Cn1cccc1Cc1nnc(SCC(=O)Nc2ccc3c(c2)OCCO3)n1-c1ccc(F)cc1	?	-4%	-1	7	?	7%
CCOc1ccc(C(C)=O)cc1CN1C(=O)c2ccccc2S1(=O)=O	1%	-22%	-4	1	35µM*	-6%
O=C(O)[C@@H]1C[C@@H](C(=O)O)N1	-11%	.	.	.	.	.
O=C(Nc1ccc2c(c1)CCCN2C(=O)c1ccccc1)c1ccccc1	-16%	?	54*	22*	5%	?
COc1cccc(OC)c1C(=O)Nc1nc2cc3c(cc2s1)OCO3	3%	-15%	16	-2	2%	2%
CC(=O)C1=C(c2ccccc2)NC(=O)NC1c1ccc(O)c(O)c1 (stereo unspecified)	0%	30%	-2	8	16µM*	35%
Cc1cc(N2CCOCC2)nc2ccc(NC(=O)CCC(=O)N3CCN(c4ccc(F)cc4)CC3)cc12	-15%	?	25	4	-6%	?
CCc1nnc2c(Nc3cc(OC)c(Cl)cc3OC)nc3ccccc3n12	.	.	.	.	-1%	.
CC(C)(C)C(=O)Nc1nc2ccc(S(C)(=O)=O)cc2s1	.	56%	78*	36*	6%	117%
c1csc(-c2nn3c(-c4ccncc4)nnc3s2)c1	?	6%	12	-2	1%	?
CCOC(=O)c1c(S(=O)(=O)NCC(=O)Nc2ccc(F)cc2C)c(C)n(C)c1C	.	.	.	.	5%	.
N#Cc1c(/N=C/c2ccco2)oc(-c2ccccc2)c1-c1ccccc1	-24%	17µM*	-9	-2	?	27%
O=C(O)c1cccc([N+](=O)[O-])c1C(=O)Nc1ccc2ccccc2c1	7%	30%	22	20*	-4%	8%
CC(=O)c1cc(NC(=O)c2ccccc2)c(=O)oc1C	3%	?	-13	6	35µM*	94%
CCOCCCN(C)C1CCN(S(=O)(=O)c2csc(C(N)=O)c2)CC1	-5%	18%	-6	-5	0%	?
CN1CCN(C(=O)/C=C/c2ccc(Cl)cc2)CC1	.	51%	33	24*	1%	9%
C=CCNC(=O)CN1N=C(c2ccc(C)cc2)CCC1=O	0%	3%	-7	-2	-2%	?
CC1CN(C(=O)Nc2ccc3c(c2)OCO3)CC(C)O1 (stereo unspecified)	-10%	.	50*	45*	-18%	67%
COc1cc(NC(=S)NCCN2CCOCC2)cc(OC)c1	22%	-10%	-6	8	2%	10%
CC(C)C(=O)Nc1ccc(-c2nc3ncccc3o2)cc1	-18%	166%	41*	29*	7%	?
CC(=O)c1cccc(NC(=O)COC(=O)c2ccccc2C)c1	-25%	64%	110*	62*	-16%	89%
COc1cc(NC(=O)CCCOc2ccc(Cl)cc2Cl)c(C(=O)O)cc1OC	1%	4%	-6	-2	-2%	5%
